Eight molecules from PubChem BioAssay (NCI) can be followed below.

Molecules are shown by their SMILES. Compounds without any hit were thinned out: in the full panel of roughly 83,000, 20% have a hit.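 A percent growth of 40 corresponds to 60% growth inhibition; 0 means no net growth; -100 means all cells died. Active threshold: below 10.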 A number with no mark means an inactive call. The source made the active and inactive calls.

Common to all, as to experiment: NCI-60 one-dose screen, 48 h (100 = growth as untreated, 0 = no growth, -100 = all killed)
In one assay the test system is SK-MEL-2 melanoma. The note with it: 10 µM unless noted.
Another assay deals with EKVX NSCLC. The note with it: 10 µM unless noted.
Another assay concerns SN12C renal. The note with it: 10 µM unless noted.
The subject of the next assay is UO-31 renal. The note with it: 10 µM unless noted.
The subject of another assay is ACHN renal. The note with it: 10 µM unless noted.
The next assay has as its system CAKI-1 renal. The note with it: 10 µM.
In another assay the test system is A498 renal. The note with it: 10 µM unless noted.
For a further assay, the system named is CCRF-CEM leukemia. The note with it: 10 µM unless noted.
The subject of another assay is MOLT-4 leukemia. The note with it: 10 µM unless noted.
Another assay has as its system SR leukemia. The note with it: 10 µM unless noted.
Another assay has as its system RPMI-8226 leukemia. The note with it: 10 µM unless noted.
A further assay has as its system OVCAR-8 ovarian. The note with it: 10 µM unless noted.
The next assay concerns OVCAR-5 ovarian. The note with it: 10 µM unless noted.
The test system of another assay is OVCAR-4 ovarian. The note with it: 10 µM unless noted.
For a further assay, the system named is SK-OV-3 ovarian. The note with it: 10 µM unless noted.
The next assay deals with IGROV1 ovarian. The note with it: 10 µM unless noted.
In a further assay the test system is OVCAR-3 ovarian. The note with it: 10 µM unless noted.
A further assay relates to HS 578T breast. The note with it: 10 µM unless noted.
A further assay relates to NCI/ADR-RES ovarian. The note with it: 10 µM unless noted.

As for `CCCCOc1nc2ccc(Cl)cc2cc1/C=C/C(=O)/C=C/c1ccc(OC)cc1`, the growth was 90.5% with SK-MEL-2 melanoma; 110% in the assay on EKVX NSCLC; 92.7% in the assay on SN12C renal; 84.4% with UO-31 renal; 105% with ACHN renal; 99.1% in the assay with CAKI-1 renal. The growth in the assay on A498 renal was 101%; with CCRF-CEM leukemia, 87.2%; in the assay with MOLT-4 leukemia it was 78%; in the assay with SR leukemia, 76.2%; in the assay with RPMI-8226 leukemia, 8.93% (active); with OVCAR-8 ovarian, 96.2%. For the same molecule, the growth was 122% with OVCAR-5 ovarian; 103% in the assay on OVCAR-4 ovarian; 110% in the assay with SK-OV-3 ovarian; 93.2% with IGROV1 ovarian; 98.2% in the assay with OVCAR-3 ovarian; 107% with HS 578T breast. In addition, the growth in the assay with NCI/ADR-RES ovarian is 107%.
As to `O=C(Nc1ccc(-n2ccc3c(NC(=O)c4ccccc4)nccc32)cc1)c1cccc(C(F)(F)F)c1`, the growth in the assay on SK-MEL-2 melanoma is 46.1%; in the assay on EKVX NSCLC, 52.7%; in the assay on SN12C renal, 39.8%; in the assay on UO-31 renal it was 23.7%; in the assay with ACHN renal, 33.4%; in the assay with CAKI-1 renal it was 19.4%. Further, the growth with A498 renal is 39%; in the assay with CCRF-CEM leukemia it was 22.1%; in the assay with MOLT-4 leukemia, 18.6%; in the assay with SR leukemia, -2.23% (active); with RPMI-8226 leukemia, 6.14% (active); with OVCAR-8 ovarian it was 30.4%. Besides, the growth was 52.5% with OVCAR-5 ovarian; 108% with OVCAR-4 ovarian; 36.2% in the assay with SK-OV-3 ovarian; 33.3% in the assay with IGROV1 ovarian; 20.9% in the assay on OVCAR-3 ovarian; 19.8% with NCI/ADR-RES ovarian.
For `CN(C)CCS(=O)(=O)Nc1cc(-c2ccc3ncnc(Nc4ccc(F)c(Cl)c4)c3c2)cnc1Cl`, the growth in the assay on SK-MEL-2 melanoma was -53.4% (active); with EKVX NSCLC, -9.17% (active); in the assay with SN12C renal, 22.6%; with UO-31 renal it was -61.2% (active); with ACHN renal it was 20.2%; in the assay on CAKI-1 renal, -30.6% (active). Further, the growth with A498 renal was -78% (active); in the assay on CCRF-CEM leukemia it was 0.907% (active); with MOLT-4 leukemia, -36.7% (active); in the assay with SR leukemia, -29.1% (active); in the assay with RPMI-8226 leukemia it was -39.9% (active); in the assay with OVCAR-8 ovarian it was 13.7%. Further, the growth with OVCAR-5 ovarian is -22.4% (active); in the assay with OVCAR-4 ovarian, 19.3%; with SK-OV-3 ovarian it was -42.7% (active); in the assay on IGROV1 ovarian, -23.7% (active); with OVCAR-3 ovarian, -87% (active); in the assay with HS 578T breast it was -7.53% (active). Also, in the assay on NCI/ADR-RES ovarian, the growth was 14.9%.
Take `O=C1/C(=C/c2cccc3cnccc23)Cc2cc(F)ccc21`: the growth in the assay on SK-MEL-2 melanoma is 94.6%; in the assay on EKVX NSCLC, 91.2%; in the assay on SN12C renal, 94.6%; in the assay with UO-31 renal, 70.4%; in the assay on ACHN renal, 95.7%; in the assay on CAKI-1 renal it was 84.5%. Besides, the growth in the assay with A498 renal was 97.2%; in the assay with CCRF-CEM leukemia, 110%; with MOLT-4 leukemia it was 82.1%; in the assay on SR leukemia it was 84.6%; in the assay with RPMI-8226 leukemia, 85.9%; with OVCAR-8 ovarian, 96.1%. Moreover, the growth in the assay with OVCAR-5 ovarian is 108%; in the assay on OVCAR-4 ovarian it was 77%; in the assay with SK-OV-3 ovarian, 76.9%; with IGROV1 ovarian, 85.9%; with OVCAR-3 ovarian, 109%; with HS 578T breast it was 109%. In addition, in the assay on NCI/ADR-RES ovarian, the growth is 90.7%.
As for `COc1cccc(-c2nc3sccn3c2-c2ccnc(NCCNC(=O)c3ccccc3)n2)c1`, the growth in the assay with SK-MEL-2 melanoma is 73.3%; with EKVX NSCLC, 106%; in the assay on SN12C renal it was 84.3%; with UO-31 renal, 53.8%; with ACHN renal, 65.8%; in the assay on CAKI-1 renal, 84.4%. Further, the growth in the assay with A498 renal is 66.3%; with CCRF-CEM leukemia it was 52.5%; in the assay on MOLT-4 leukemia, 53.4%; in the assay with SR leukemia it was 79.8%; in the assay on RPMI-8226 leukemia it was 41.6%; in the assay with OVCAR-8 ovarian, 62.5%. In addition, the growth is 99.1% with OVCAR-5 ovarian; 109% in the assay with OVCAR-4 ovarian; 88.5% in the assay with SK-OV-3 ovarian; 69.2% in the assay on IGROV1 ovarian; 89.1% in the assay with OVCAR-3 ovarian; 70.5% in the assay on NCI/ADR-RES ovarian.
As to `Cc1cc(O[C@@H]2O[C@@H](C)[C@H](O)[C@@H](O)[C@H]2O)c2c3c(c(O[C@@H]4O[C@@H](C)[C@H](O)[C@@H](O)[C@H]4O)cc2c1)C(=O)c1c(O)cccc1C3=O`, the growth in the assay on SK-MEL-2 melanoma is 90.4%; in the assay with EKVX NSCLC, 76.7%; with SN12C renal it was 54.2%; in the assay with UO-31 renal, 11.7%; in the assay on ACHN renal, 47.2%; in the assay on CAKI-1 renal, 60.3%. Moreover, the growth in the assay on A498 renal is -53% (active); in the assay on CCRF-CEM leukemia it was 82.6%; in the assay on MOLT-4 leukemia it was 68.8%; in the assay with SR leukemia, 82.6%; with RPMI-8226 leukemia it was 57.2%; in the assay on OVCAR-8 ovarian, 22.9%. The growth was 98.5% in the assay on OVCAR-5 ovarian; 81.8% in the assay with OVCAR-4 ovarian; 83.6% in the assay on SK-OV-3 ovarian; 89.3% in the assay on IGROV1 ovarian; 93.7% with OVCAR-3 ovarian; -12.8% (active) in the assay on HS 578T breast. Further, the growth in the assay on NCI/ADR-RES ovarian was 36.4%.
As for `CC1OC(n2c3ccccc3c3c4c(c5c6ccccc6[nH]c5c32)C(=O)N(CCN[C@@H]2CCC[C@H]2N)C4=O)CC(O)C1O` (stereo not given in full), the growth was 47.1% in the assay with SK-MEL-2 melanoma; 23.3% with EKVX NSCLC; 13.7% in the assay with SN12C renal; 63.3% in the assay with UO-31 renal; 25% in the assay on ACHN renal; 78.6% in the assay on CAKI-1 renal. In addition, the growth was 48.3% in the assay with A498 renal; 13.2% in the assay with CCRF-CEM leukemia; 2.71% (active) in the assay on MOLT-4 leukemia; -19.1% (active) in the assay on SR leukemia; -5.48% (active) in the assay on RPMI-8226 leukemia; 18% in the assay on OVCAR-8 ovarian. Further, the growth in the assay with OVCAR-5 ovarian was 49.2%; in the assay with OVCAR-4 ovarian, 24.7%; in the assay on SK-OV-3 ovarian, 20.1%; with IGROV1 ovarian, 22.7%; in the assay with OVCAR-3 ovarian, 27.7%; with HS 578T breast, 30%. Besides, the growth in the assay on NCI/ADR-RES ovarian was 77.6%.
As for `CCOC(=O)c1[nH]c(-c2ccc(Cl)cc2)cc1-c1cccnc1`, the growth was 39.5% with SK-MEL-2 melanoma; 24.3% in the assay on EKVX NSCLC; 43.6% in the assay on SN12C renal; 21% in the assay on UO-31 renal; 35.7% in the assay with ACHN renal; 28.3% with CAKI-1 renal. For the same molecule, the growth in the assay with A498 renal was -9.26% (active); in the assay with CCRF-CEM leukemia, 9.2% (active); in the assay on MOLT-4 leukemia it was 11.7%; in the assay with SR leukemia it was 12.9%; with RPMI-8226 leukemia, 4.59% (active); with OVCAR-8 ovarian, 39.3%. Further, the growth in the assay on OVCAR-5 ovarian is 47.3%; in the assay on OVCAR-4 ovarian it was 51.1%; in the assay with SK-OV-3 ovarian it was 7.46% (active); in the assay with IGROV1 ovarian it was 43.9%; in the assay with OVCAR-3 ovarian, -7.92% (active); in the assay with HS 578T breast it was 16.3%. Also, the growth with NCI/ADR-RES ovarian was 12.1%.
